Experimental data from PubChem BioAssay AID1159580 (chemical genetic matrix, 2015).
About 2,000 (36%) of roughly 5,500 compounds were called active. Inconclusive results (about 18%) are left out. Cut-off read from the data, not from the text of the source: active = normalized growth mostly below about 0.91 (no sharp cut-off); inconclusive = no clear call, values can overlap the other calls; inactive = mostly above about 0.92. This is one part of the list.

Experiment: chemical genetic growth profiling, strain panel (AID 1159580);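 note: tested at 20 µM; growth read once vehicle control cultures reached saturation at 30 °C; 1 = growth at the plate median or of vehicle wells; lower values mean less growth of the strain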
Details: S. cerevisiae deletion strains, growth OD

Measured: normalized growth

CC1(C)C2CCC1(C)C(O)C2 (stereo not drawn)
inactive: locus YHR030C, strain SLT2, stronger effect = lower value 0.98 | locus YHR079C, strain IRE1, stronger effect = lower value 0.981 | locus YJL095W, strain BCK1, stronger effect = lower value 0.999 | locus YJR066W, strain TOR1, stronger effect = lower value 0.923 | locus YLR113W, strain HOG1, stronger effect = lower value 0.991 | locus YNL183C, strain NPR1, stronger effect = lower value 0.947 | locus YOR231W, strain MKK1, stronger effect = lower value 0.992 | locus YPL256C, strain CLN2, stronger effect = lower value 0.993
